Here are results for 40 compounds from PubChem BioAssay.

The structures appear in SMILES notation. The source made the active and inactive calls. How the calls were made is not given here.

This assay deals with Pantothenate synthetase (Mycobacterium tuberculosis (strain ATCC 25618 / H37Rv)) (UniProt P9WIL5). The experiment in a line: Recombinant Mtb pantothenate synthetase (PanC) inhibitors, coupled enzyme, confirmatory (AID 375).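 Further: 0% = full reaction with vehicle and 100% = no enzyme background.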 To be noted: coupled enzyme assay; at 10 µM, active compounds read high.
Pantothenate synthetase (Mycobacterium tuberculosis (strain ATCC 25618 / H37Rv)), sequence (P9WIL5 whole entry, looked up): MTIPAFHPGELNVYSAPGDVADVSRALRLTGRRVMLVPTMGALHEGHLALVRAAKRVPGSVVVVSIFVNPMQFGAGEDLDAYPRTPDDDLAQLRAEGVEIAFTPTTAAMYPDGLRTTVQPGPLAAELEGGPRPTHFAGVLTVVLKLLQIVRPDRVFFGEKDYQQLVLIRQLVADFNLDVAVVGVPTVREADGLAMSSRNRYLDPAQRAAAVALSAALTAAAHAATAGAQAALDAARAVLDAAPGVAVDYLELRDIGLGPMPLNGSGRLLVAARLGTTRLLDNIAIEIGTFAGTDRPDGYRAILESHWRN
With `O=C(NCc1cccnc1)c1ccccn1`, the inhibition – broadly, the change of the read-out against control, counted positive when it falls – is 0% (inactive). In the case of `O=C(CSc1nc2ccccc2[nH]1)c1ccc2c(c1)OCO2` it was 0% (inactive); in that of `CN(C)CCC=C1c2ccccc2CCc2ccccc21`, 0% (inactive). The result for `CN(C)S(=O)(=O)c1ccc(/C(O)=C2/C(=O)C(=O)N(CCN3CCCCC3)C2c2cccnc2)cc1` (stereo not given) reads 0% (inactive); that for `CC(=O)NC(Cc1c[nH]c2ccccc12)C(=O)OCC(=O)Nc1cc(C)on1` (stereo not given), 0% (inactive); that for `CC(=O)OCC(=O)[C@@]1(O)CC[C@H]2[C@@H]3CCC4=CC(=O)CC[C@]4(C)[C@H]3[C@@H](O)C[C@@]21C`, 5% (inactive). Regarding `CCOc1ccc(NS(=O)(=O)c2ccc(OCC(=O)N3CCCC3)cc2)cc1`, the inhibition is 0% (inactive). In the case of `Cn1c(Cc2ccccc2)nnc1SCC(=O)NC1CCCCC1` it was 0% (inactive); in that of `CCCCOc1ccc(-c2ncc(Cl)cn2)cc1`, 0% (inactive); in that of `CCn1c(C)cc(=S)c2ccccc21`, 9% (inactive). In the case of `Nc1c(S(=O)(=O)c2cccs2)c2nc3ccccc3nc2n1CC1CCCO1` (stereo not given) it was 0% (inactive); in that of `COC(=O)c1ccccc1NC1c2ccccc2C(=O)N1c1cccnc1` (stereo not given), 0% (inactive). For the compound `CC(O)c1n(C)c(Cl)c[n+]1C` (stereo not given), the inhibition was 3% (inactive). In the case of `CCc1ccccc1N=C1SCC(=O)N1C` it was 0% (inactive); in that of `CSc1nc2ccc(Nc3nc(N4CCOCC4)nc(N4CCOCC4)n3)cc2s1`, 2% (inactive); in that of `Cn1c(=O)[nH]c(=O)c2c1nc(N1CCc3ccccc3C1)n2CCSc1nc2ccccc2s1`, 4% (inactive). The result for `CC(C)N(Cc1nc(-c2ccccc2)no1)C(=O)CCCN1C(=O)c2ccccc2C1=O` reads 9% (inactive).

As to `NC(=O)C1(N2CCCCC2)CCN(Cc2ccccc2Cl)CC1`, the inhibition was 0% (inactive). In the case of `Cc1ccc2oc(=O)c3cnn(CC(=O)N4CCCc5ccccc54)c3c2c1` it was 1% (inactive). `CCC1CCCCN1C(=O)CSc1nnc(-c2ccc(OC)cc2)o1` (stereo not given): the inhibition was 0% (inactive).

For the compound `CC1=C(/C=C/C(C)=C/C=C/C(C)=C/C(=O)O)C(C)(C)CCC1`, the inhibition was 0% (inactive). `CCCc1cc(=O)[nH]c(=S)[nH]1`: the inhibition was 3% (inactive). In the case of `COCCNC(=O)CN(C)S(=O)(=O)c1ccc2c(c1)OCCO2` it was 7% (inactive); in that of `CCSc1nncn1/N=C/c1ccc(OC)c(OC)c1`, 4% (inactive). In the case of `Cc1cc2oc(=O)cc(CN3CCCCC3)c2cc1C(C)C` it was 0% (inactive). Take `CCC12CN3CC(CC)(CN(C1)C3c1ccc(OC(C)C)cc1)C2=O` (stereo not given): the inhibition is 9% (inactive). The result for `Cc1ccccc1N1CC(c2nc3ccccc3[nH]2)CC1=O` (stereo not given) reads 0% (inactive). Take `COc1cc(C(=O)N(C)c2nnc(-c3cccnc3)s2)cc(OC)c1OC`: the inhibition was 0% (inactive). In the case of `N=c1ncn(CC(O)CN2CCOCC2)c2nc(N3CCOCC3)[nH]c12` (stereo not given) it was 0% (inactive); in that of `CCOC(=O)CN1CC23C=CC(O2)C(C(=O)Nc2ccc(OC)cc2OC)C3C1=O` (stereo not given), 0% (inactive). In the case of `Cc1nnc2ccc(N3CCC4(CC3)OCCO4)nn12` it was 0% (inactive); in that of `COc1ccccc1N1CCN(C(=O)C2CCCO2)CC1` (stereo not given), 0% (inactive).

Take `O=C(C1CC1(c1ccccc1)c1ccccc1)N1CCOCC1` (stereo not given): the inhibition was 0% (inactive). In the case of `O=c1c2ccccc2nnn1CSc1nc2cc(Cl)ccc2c(=O)n1Cc1ccco1` it was 7% (inactive); in that of `Cc1ccc(NC(=O)c2ccccc2O)cc1`, 1% (inactive); in that of `O=C(O)CCc1ccc(-c2cccs2)o1`, 6% (inactive). The result for `CC(C)(C)n1nnnc1C(c1cccs1)N1CCN(Cc2ccccc2)CC1` (stereo not given) reads 12% (inactive); that for `O=C(Nc1ccc(N2C(=O)C3C4C=CC(C4)C3C2=O)cc1)Nc1nncs1` (stereo not given), 5% (inactive).

`Cn1c(=O)c2c(nc(CN3CCN(Cc4ccccc4)CC3)n2Cc2cccc(Cl)c2)n(C)c1=O`: the inhibition was 0% (inactive). In the case of `Cc1nnc(NC(=O)C2CCCO2)s1` (stereo not given) it was 3% (inactive).
